Bioassay records as filed in PubChem BioAssay.
aSyn 5UTR act: Activators working through SNCA 5'UTR binding (MLPCN); alpha-synuclein 5'UTR reporter, activators screen; 300,000 compounds, 7.1% hits; activity score, % (tested at 7.5 µM), hits read low; AID 1814; in the data active means activity score below about -60%
Active calls of the source: *. Not all results are given here.

SMILES | aSyn 5UTR act
O=C(NCc1cccnc1)/C(=C/c1ccc(-c2ccc(Cl)cc2)o1)S(=O)(=O)c1ccccc1 | -78.6*
CN(CC(=O)Nc1ccc2c(c1)OCO2)S(=O)(=O)c1cccs1 | -76.1*
Cc1cc(C(=O)COc2ccccc2[N+](=O)[O-])c(C)n1C1CC1 | -130.9*
Cc1cc(=O)oc2cc(NC(=O)c3ccc(OC(F)F)cc3)ccc12 | -124.4*
COc1ccc(CCNc2nc3ccccc3n3nnnc23)cc1OC | -105.7*
Cc1cc(NC(=O)C(Cl)c2ccccc2)no1 (configuration not stated) | -74.0*
COc1cccc(NC(=O)CSc2nnc(-c3ccc(C)cc3)o2)c1 | -114.5*
COc1ccc(OC)c2sc(N(CCCN(C)C)C(=O)c3ccc(S(=O)(=O)N4CCc5ccccc5C4)cc3)nc12 | 100.3
CCCCC(=O)N/N=C(C)/C=C/c1ccccc1F | -75.6*
CCCc1n[nH]c2c1/C(=N/O)CC(c1ccccc1)C2 (configuration not stated) | 69.4
CCCCc1ccc(NC(=O)Nc2cccnc2)cc1 | -101.7*
Cc1ccc2nc3ccc(N4CCCC4)nn3c(=O)c2c1 | -162.5*
O=C(NCCSCc1ccco1)Nc1ccc(Cl)cc1 | -134.1*
O=C(Nc1ncc(Cc2cccc(Cl)c2)s1)C1CCCO1 (configuration not stated) | -161.3*
CC(C)(C)c1cc(NCCCn2ccnc2)n2ncc(-c3ccccc3)c2n1 | -149.1*
Fc1ccccc1Cn1nnc(-c2ccc3c(c2)OCO3)n1 | -76.9*
COc1ccc(/C=c2/sc3n(c2=O)C(c2ccccc2OC)C2=C(N=3)c3ccccc3CC2)cc1O (configuration not stated) | 94.3
Cn1cc(Cl)c(/C(N)=N/OC(=O)c2ccccc2C(F)(F)F)n1 | -98.0*
COc1ccccc1CN1CC(C(=O)NCc2c(F)ccc(C)c2F)CCC1=O (configuration not stated) | -72.0*
CC(=O)c1c(C)nc(-c2ccc(Cl)cc2)nc1N | -239.2*
C/C(=N\NC(=O)c1ccn[nH]1)c1cn(C)nc1C | -97.9*
CC1CCc2onc(C(=O)NCc3ccco3)c2C1 (configuration not stated) | -64.2*
Cc1ccccc1C(=O)NC(=S)NCCc1ccccc1 | -65.8*
Cc1nnsc1S(=O)c1ccc(Br)cc1 (configuration not stated) | -148.3*
CCN1CCN(c2ccc(NC(=O)c3ccc(Br)o3)cc2)CC1 | -91.2*
SMILES | aSyn 5UTR act
O=C(Nc1ccccc1Br)c1ccc(N2CCCC2=O)cc1 | -123.7*
O=C(Nc1ccc(F)cc1)Nc1cc(OCC(F)(F)F)cc(OCC(F)(F)F)c1 | 86.0
Cc1cc(-c2nnc(CSc3nnc(NC(=O)c4ccc(C(C)(C)C)cc4)s3)o2)ccc1[N+](=O)[O-] | -110.3*
Cc1cccc(NC(=O)Nc2ccccn2)c1C | -70.6*
C/C(=N\NC(=O)c1nc2ccccn2c1C)c1ccco1 | -135.1*
COc1ccc(OCc2cc(C(=O)N3CCCCCCC3)no2)c(Cl)c1 | -68.9*
CCCC(=O)N(CCN1CCOCC1)c1nc2c(F)cc(F)cc2s1 | -86.3*
COc1cccc(/C=C/C(=O)c2ccc[nH]2)c1 | -305.4*
C#CCn1cnc2c(cnn2-c2ccc(C)c(C)c2)c1=O | -107.5*
Cn1c(O)c(N=Nc2nc(-c3ccccc3)cs2)c2ccccc21 | -126.2*
O=C(c1ccccc1)n1c(=S)nc2ccccn21 | -123.9*
CC(C)CSC1=NSC2=NC(=O)/C(=C\c3cccs3)C(=N)N12 | -68.9*
C=CCn1c(SCc2c(C)noc2C)nc2sc3c(c2c1=O)CCCCC3 | 64.7
COc1ccc2cc(C(=O)NCc3ccco3)c(=O)oc2c1 | -93.4*
Cc1cc(NC(=O)c2ccc(-c3ccccc3F)o2)no1 | -124.8*
O=C(CNCc1cccs1)Nc1ccc(N2CCCCCC2)cc1 | -62.8*
Cc1cc(C)cc(C(=O)NC(=S)Nc2ccc3c(c2)OCCO3)c1 | -218.7*
Cc1[nH]n(C2=NCCS2)c(=O)c1N=Nc1cccc(C(F)(F)F)c1 | 66.6
Cc1ccc(O)c(-c2cc(C(=O)Nc3cccnc3)[nH]n2)c1 | -166.2*
O=C(Nc1ccccc1-c1ccccc1)c1ccc(=O)[nH]n1 | -127.9*
COc1ccc(C2=NC(c3ccccc3)CO2)cc1 (configuration not stated) | -118.0*
Clc1ccc(-c2noc(/C=C/c3ccccc3)n2)cc1 | -93.7*
Cc1[nH]c2ccccc2c1N=Nc1ccccc1F | -122.1*
CCOc1cc(/C=C2\N=C(C)OC2=O)cc(Br)c1OCC(=O)OC | -64.0*
CNC(=S)Nc1ccc(-c2nc3ccc(C)cc3s2)cc1 | -90.6*
SMILES | aSyn 5UTR act
COc1ccc(OC(=O)c2c(C)nn(-c3ccccc3)c2C)cc1 | -103.4*
CCOC(=O)c1sc2nc(-c3cccnc3)ccc2c1N | -149.9*
CC(=O)Cn1nnc2sc3c(c2c1=O)CCC(C(C)(C)C)C3 (configuration not stated) | -112.6*
CC(=O)c1ccc(NC(=O)COc2ccccc2C(=O)Nc2ccccc2)cc1 | -78.0*
CCN(CC)c1ccc(NC(=O)Nc2ccccc2C(F)(F)F)cc1 | -79.7*
COc1cc(CN2CCC(C(=O)NCC(C)(C)CN(C)C)CC2)ccc1OCc1ccccc1 | -67.3*
COc1ccc(C(=O)COC(=O)c2ccn(C)n2)cc1 | -82.8*
Cc1c(C=O)c2cc(OCc3ccccc3)ccc2n1C | -75.8*
Cc1ccc(NC(=O)C2CCCN(c3ncccn3)C2)cc1F (configuration not stated) | -268.8*
Cc1cc(CNC(=O)c2cccc(OC3CCN(S(=O)(=O)N(C)C)CC3)c2)on1 | -138.6*
COCc1nnc(NC(=O)c2sc3ccccc3c2Cl)s1 | -102.1*
COc1ccc(-c2coc3cc(OC)cc(OC)c3c2=O)cc1 | -166.2*
COc1ccc(-c2nnc(SCC(=O)Nc3cccc(Cl)c3)o2)cc1 | -179.0*
O=C(CSc1nc2ccccc2o1)Nc1ccc(N2CCOCC2)cc1 | -147.0*
CN(C)S(=O)(=O)c1ccc(-c2cn3ccccc3n2)cc1 | -193.7*
Oc1ccc2c(c1)oc1cc(O)ccc12 | -177.6*
CN(C)CCN(C(=O)c1ccc(Br)s1)c1nc2cc3c(cc2s1)OCCO3 | -71.5*
Cc1sc(NC(=O)CS(=O)(=O)c2ccccc2)c(C#N)c1C | -87.4*
Cc1cc(O)cc2c1C(=O)/C(=C/c1ccco1)O2 | -116.2*
O=C(O)C[C@H](O)C[C@H](O)/C=C/c1c(C2CC2)nc2ccccc2c1-c1ccc(F)cc1 | 103.7
C/C(=N\NC(=O)c1ccccc1)c1ccc2c(c1)OCO2 | -117.6*
CCN(CC)c1ccc(/C=N/NC(=S)NCc2ccc(OC)cc2)cc1 | -75.8*
C/C(=N/NC(=O)c1ccc2c(c1)OCO2)c1ccc(NC(=O)C(F)(F)F)cc1 | -127.2*
O=C(Nc1ccccn1)c1ccc(Cl)s1 | -128.5*
O=C(Nc1ccc(-n2ccc(C(F)(F)F)n2)cc1)Nc1cccc(Cl)c1 | -81.0*
SMILES | aSyn 5UTR act
COc1cc(/C=N/NC(=O)CN2CCCCC2)ccc1OCc1ccc(Br)cc1 | -153.9*
CCOc1ccc(CCNC(=O)COC(=O)c2cccc(N(C)C)c2)cc1OCC | -89.9*
O=C(Nc1ccc(N2CCOCC2)c(Cl)c1)c1ccc(F)cc1 | -140.0*
Cc1ccc(NC(=O)c2ccc(CSc3ccccn3)cc2)cc1 | -92.9*
O=C(Nc1ccc(/C=C/c2nc3ccccc3o2)cc1)c1ccc(F)cc1 | -117.3*
O=C(NC1CCCCCC1)c1ccc(CN2CCOCC2)cc1 | -122.2*
CC(=O)Nc1ccc(S(=O)(=O)N(Cc2cc3ccc(C)cc3[nH]c2=O)CC2CCCO2)cc1 (configuration not stated) | 82.4
Cc1cccc(NC(=O)c2ccc(NCC3CCCO3)c([N+](=O)[O-])c2)n1 (configuration not stated) | -120.6*
CN(C(=O)c1ccc(-c2ccccc2)cc1)C1CCCCC1 | -127.4*
CCOc1ccc(NC(=O)c2ccccc2OC)cc1 | -140.5*
CC(C)(C)c1ccc(C(=O)Nc2ccc([N+](=O)[O-])cn2)cc1 | -71.8*
C=CCn1cccc(/C=C/C(=O)c2ccc(C(C)(C)C)cc2)c1=S | -74.4*
